# Compound activity (PubChem)
# Compounds with a hit are over-represented: about 8.3% of the library has one in this group of screens.
# FBPA Giardia inh – blocks Giardia fructose-bisphosphate aldolase activity; A8B2U2; purified Giardia FBPA; Potency, µM (top dose mostly 59.6 µM), for the others: at the highest dose activity, negative = inhibition, most hits filed as inhibitors; 290,000 compounds, 0.71% hits; note: potency is the fitted concentration of half-maximal effect; nearly all actives have a fitted effect of over 55% in size
# Target sequence (A8B2U2 whole entry, looked up): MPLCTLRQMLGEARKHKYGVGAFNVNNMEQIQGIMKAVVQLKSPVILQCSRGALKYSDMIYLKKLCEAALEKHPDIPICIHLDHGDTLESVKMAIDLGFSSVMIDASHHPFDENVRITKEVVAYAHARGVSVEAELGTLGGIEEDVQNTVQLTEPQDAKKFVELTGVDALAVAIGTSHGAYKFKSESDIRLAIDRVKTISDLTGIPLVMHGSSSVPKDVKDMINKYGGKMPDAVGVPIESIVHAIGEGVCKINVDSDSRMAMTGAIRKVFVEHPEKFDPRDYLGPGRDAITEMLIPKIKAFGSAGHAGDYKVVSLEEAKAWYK
#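 Giardia FBPA (40 nM reagent) was preincubated 10 min at RT with compound (up to 57.5 uM final), then substrate plus GAPDH/TPI/NAD/arsenate coupling system with diaphorase/resazurin was added; resorufin fluorescence (525/598 nm) was read after 20 min.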
# Marburg entry inh – inhibitors of Marburg virus binding or cell entry; Marburg virus pseudotyped entry inhibition, cell reporter; Potency, µM (doses to about 37.8 µM), without a hit: at the top dose activity change, negative = inhibition, actives largely listed as inhibitors; 300,000 compounds, 1.8% hits; AID 540276; calls by dose curve; tested in HEK293 cells; note: potency is the fitted concentration of half-maximal effect
# LASV entry inh – blocks Lassa virus binding to or entry into cells; AID 540256; Potency, µM (highest dose often 37.9 µM), inactives show at the highest dose activity change, negative = inhibition, most hits filed as inhibitors; 300,000 compounds, 1.2% hits; Lassa virus pseudotype entry inhibition, cell reporter; calls by dose curve; tested in HEK293 cells; note: potency is the fitted concentration of half-maximal effect; nearly all actives have a fitted effect of over 50% in size
# HCV inhibitor – HCV inhibition; Potency, µM (series often up to 41.8 µM), inactives show at the highest dose activity change, negative = inhibition, hits mostly inhibitors; Huh7.5.1 HCVcc-Cre infection, luciferase reporter, 44 h; 340,000 compounds, 3.4% hits; note: potency is the fitted concentration of half-maximal effect
#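 Compounds are dispensed onto cells plated 4 h earlier at 1,000 per well, with HCVcc-Cre virus (about 0.5 moi) added next. Following 44 h of culture, luminescent signal is measured for 15 sec after 15 min with substrate at room temperature.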
# HCMV inh – human cytomegalovirus inhibition; activity change, negative = inhibition, % at 57.5 µM; AID 1259415; HFF cells, HCMV-luciferase reporter, 72 h; active compounds read low; 410,000 compounds, 4.5% hits; in the data active = activity change below about -60%; inconclusive = no clear call, values can overlap the other calls; inactive = above about -39%
#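 Screen run at 2 compound doses on HFFs infected with reporter HCMV, MOI 1 PFU/cell. Luciferase activity from cell lysates at 72 h post infection gave inhibition relative to buffer-only and Salinomycin wells.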
# FMDV antiviral – antivirals against foot and mouth disease virus; Potency, µM (doses to about 57.9 µM), for the others: at the highest dose activity change, negative = inhibition, actives largely listed as inhibitors; FMDV antiviral cell-based qHTS; 410,000 compounds, 1.2% hits; calls by dose curve; tested in HEK293T cells; note: read-out not given here; potency is the fitted concentration of half-maximal effect; nearly all actives have a fitted effect of over 45% in size
# Active calls of the source: *; ? = inconclusive; / = not tested or not shown; [ ] = remark or other dose. Unless noted, calls come from the whole dose curve; as a rule, active = well fitted curve in the direction sought with a large enough effect; inconclusive = small, poorly fitted or top-dose-only effect, or another doubt; inactive = no such curve, though single readings can be large; an effect the other way counts as inactive or inconclusive. % is set by controls: 0 for no effect and ±100 for the full control effect.
SMILES,FBPA Giardia inh,Marburg entry inh,LASV entry inh,HCV inhibitor,HCMV inh,FMDV antiviral
COC(=O)c1c(NC(=O)c2ccc(C)cc2)sc(Cc2ccccc2)c1C,12.6%,5.5%,1.8%,-14.1%,-20.7,-0.2%
Cc1cc(-c2ccc(S(=O)(=O)Nc3cccc(C)c3C)s2)on1,/,/,?,/,-16.1,-17.6%
CCc1ccc(Nc2cc(C)nc3nc(Cc4ccc(Cl)cc4)nn23)cc1,/,?,?,/,-91.5*,?
Nc1ccc(C#Cc2c(-c3ccsc3)oc3ccc(N4CCOCC4)cc23)cc1,/,/,/,-22.9%[8.37 µM],31.0,6.4%
Cc1cccc(/C=C/c2nc3ccccc3c(=O)n2Cc2ccccc2)c1,5.2%,?,?,?,-83.1*,?
Oc1ccc(Nc2nc(-c3ccc(O)cc3)cs2)cc1,17.5%,-16.6%,?,10µM*,12.5,46.1%
C=CCCC1(CCC)C(=O)C(=C(O)c2ccccc2)C(=O)C(CCC)=C1OC (stereo not drawn),/,-1.7%[14.2 µM],/,/,/,/
COc1ccccc1CNS(=O)(=O)c1ccc(F)cc1Br,/,?,/,/,31.0,/
O=C(CSc1nnc(-c2c[nH]c3ccccc23)o1)N1c2ccccc2CCc2ccccc21,1.9%,?,?,7.94µM*,-88.9*,/
Cc1ccc2c(c1)CN(CCC(=O)NCc1cc(C)n(C)n1)CC(C)O2 (stereo not drawn),/,/,/,/,/,-5.8%
NCCOc1ccc(C23CC4CC(CC(C4)C2)C3)cc1,-1.4%,/,/,?,-85.0*,?
O=C(O)/C=C\c1cnc[nH]1,/,4.4%,/,/,/,/
COc1ccc(NCCC(O)c2ccc(Cl)cc2)cc1 (stereo not drawn),-8.8%,-13.9%,?,17.6%,?,3.0%
COc1ccc2cc(C(=O)C3CCCN(Cc4cnc(N5CCOCC5)s4)C3)ccc2c1 (stereo not drawn),-6.1%,?,-29.2%[46.1 µM],?,-65.3*,-19.5%
CCCCNC(=O)C1CCN(Cc2ccc(OCc3ccccc3)cc2)CC1,-15.8%,?,?,?,-16.0,12.4%
COc1ccc(C2=CC(c3ccc(OC)c(OC)c3)c3c(c4ccccc4oc3=O)O2)cc1OC (stereo not drawn),-5.6%,/,/,10µM*,-64.4*,-27.7%
O=C(O)c1ccc(-c2nc(-c3ccc(Cl)c(Cl)c3)cs2)cc1,2.1%,/,/,10.8%,/,0.0%
Cc1ccccc1Nc1ncnc2c1cnn2-c1ccccc1,-1.1%,/,/,11.2µM*,74.4,-3.1%
OC1c2ccccc2N=C2CCCN21 (stereo not drawn),-0.9%,/,/,/,/,/
CCOC(=O)Cn1c(=O)n(CC2CCCO2)c2nc(-c3c(F)cccc3Cl)nc(C(N)=O)c21 (stereo not drawn),/,/,-3.0%[46.1 µM],/,11.0,-26.2%
CN(C)Cc1c(O)ccc2[nH]cnc12,-9.2%,0.0%,8.0%,?,-94.9*,-12.9%
O=C(COc1ccccc1)Nc1ccc(S(=O)(=O)NCc2ccco2)cc1,0.4%,?,23.1µM*,?,9.1,37.8%
Oc1ccc(/C=N/Nc2nc(-c3cccnc3)nc3ccccc23)c(O)c1,-1.9%,/,/,11.2µM*,-25.8,0.0%
CC(=O)Nc1ccc(S(=O)(=O)N2CCN(S(=O)(=O)c3ccc(NC(C)=O)cc3)CC2)cc1,9.5%,10.1%[46.1 µM],1.2%[46.1 µM],-2.7%,/,-17.4%
c1ccc2c(c1)nc(Nc1ccc(N3CCCCC3)cc1)c1nncn12,15.0%,/,/,?,-30.7,-2.0%
CC(C)c1cc2c(c(O)c1O)[C@@]1(C(=O)O)CCCC(C)(C)[C@@H]1CC2,9.98µM*,/,/,/,/,/
Cc1cccc(N/N=C(\C(N)=O)C2=NC(C)(C)Cc3ccccc32)c1,2.3%,?,6.31µM*,11.2µM*,-97.8*,25.1µM*
O=c1c2ccccc2nc(/C=C/c2ccccc2)n1CCc1ccccc1,0.9%,19.5%,3.8%,0.4%,-9.9,-13.2%
CN1OC(C)(CC(=O)Nc2ccccc2)N=C1c1ccccc1 (stereo not drawn),/,/,/,/,-26.9,/
Cc1cc(C)nc(S[C@H]2C[C@@H](C(=O)N3CCN(c4ccccc4F)CC3)N(Cc3ccccc3F)C2)n1,/,/,/,/,/,12.2%
